Pin1 inh – human Pin1 inhibition; Q13526; Potency, µM (top dose mostly 115 µM), for inactives: at the top dose activity, negative = inhibition, actives largely listed as inhibitors; 0.009% of 390,000 active; AID 504891; Pin1 FP peptide displacement, HiFluor488, 10 min; active means well fitted inhibition curve with a large enough effect in the polarisation, with a control signal flat, not every such curve was filed as active; inconclusive means small, poorly fitted or top-dose-only effect, or effect the other way, or a change in a side signal; inactive means no such curve, though single readings can be large or run the other way; the % refers to the polarisation; further: potency means the concentration at half of the fitted maximal effect
Target sequence (Q13526 whole entry, looked up): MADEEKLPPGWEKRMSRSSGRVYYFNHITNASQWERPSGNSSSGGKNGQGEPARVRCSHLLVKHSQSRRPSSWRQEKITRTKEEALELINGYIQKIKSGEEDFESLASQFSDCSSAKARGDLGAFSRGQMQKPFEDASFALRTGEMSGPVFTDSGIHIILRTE
PI4K2A block – inhibitors of human PI4K2A. purified PI4K2A, ADP-Glo luminescence, 1 h; active compounds read low. 0.13% of 420,000 active. activity change, negative = inhibition, % at 76.9 µM; in the data active means activity change below about -50%; inconclusive means mostly about -30% to -49%;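 further: -100% = wells without enzyme as full effect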
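PI4K2A activity was measured by ADP-Glo luminescence: enzyme (4 ug/mL stock) and phosphatidylinositol (1.2 mM stock) in Tris pH 7.5/MgCl2/EGTA/Triton X-100 buffer were reacted with ATP (300 microM stock) for one hour at ambient temperature.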
PI5P4Ka inh – inhibitors of human PI5P4K alpha; P48426; PI5P4Kalpha enzyme, ADP-Glo luminescence, 60 min; active compounds read low; max response, %; 1.2% of 330,000 active; active means max response of -50% or lower; inconclusive means between -30% and -50%; inactive means -30% or higher; further: value at the top dose of about 77 µM
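Enzyme plus substrate dispensed, test compounds pinned in, then ATP (5 microM final) added. After 60 min at RT, ADP-Glo reagent 1 for 45 min and reagent 2 for 30 min preceded luminescence imaging.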
PGK inhibitor – T. brucei PGK inhibition | PGK/GAPDH coupled, Kinase-Glo luminescence, 60 min | Potency, µM (series often up to 57.5 µM), for inactives: at the top dose activity change, negative = inhibition, hits mostly inhibitors | 0.043% of 380,000 active; active means well fitted inhibition curve with a large enough effect; inconclusive means small, poorly fitted or top-dose-only effect; inactive means no such curve, though single readings can be large or run the other way; further: potency means the concentration at half of the fitted maximal effect; nearly all actives have a fitted effect of over 60% in size
Target sequence (P07378 whole entry, looked up): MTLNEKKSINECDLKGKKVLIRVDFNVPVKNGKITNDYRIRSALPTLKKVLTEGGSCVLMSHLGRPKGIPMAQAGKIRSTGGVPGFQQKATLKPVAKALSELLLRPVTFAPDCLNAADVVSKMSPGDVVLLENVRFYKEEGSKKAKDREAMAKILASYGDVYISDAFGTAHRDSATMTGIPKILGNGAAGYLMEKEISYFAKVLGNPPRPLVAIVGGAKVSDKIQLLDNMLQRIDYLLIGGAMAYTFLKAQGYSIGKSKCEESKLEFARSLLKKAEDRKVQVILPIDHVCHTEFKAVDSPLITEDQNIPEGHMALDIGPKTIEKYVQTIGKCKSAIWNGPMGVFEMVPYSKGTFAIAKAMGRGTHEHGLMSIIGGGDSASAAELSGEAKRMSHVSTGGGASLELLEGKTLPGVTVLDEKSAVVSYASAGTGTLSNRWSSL
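Luminescent ATP detection (Kinase-Glo Plus) follows a 60-minute room-temperature incubation, with wells lacking PGK as controls. Buffer: 100 mM TEA (pH 7.6), 5 mM MgCl2, 0.01% Tween-20. Coupling enzyme GAPDH (100 nM final) supplies unstable 1,3-BPG in-well.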
The depositor's hits bear a star; i = inactive; ? = inconclusive; . = not tested or not shown. Shown is part of a subset that was picked to be rich in hits. Unless noted, on the % scale 0 is the no-effect control and ±100 the full control effect.

SMILES | Pin1 inh | PI4K2A block | PI5P4Ka inh | PGK inhibitor
COc1ccc(C2NC(=S)N3C(c4ccc(OC)cc4)NC(=S)N23)cc1 (centres undefined) | 2% | -4 | -90* | i
COc1ccc(/C=N/NC(=O)c2ccc(O)cc2O)cc1CSc1ccccn1 | ? | -1 | -71* | ?
CS(=O)(=O)N1CCN(c2ccccc2NC(=O)C(c2ccccc2)c2ccccc2)CC1 | 11% | -1 | . | -9%
Cc1ccn2c(=O)nc(SCC(=O)c3ccccc3)nc2c1 | ? | -10 | -62* | 6%
O=C(NCC(c1cccnc1)N1CCc2ccccc21)c1ccc(Cl)cc1 (centres undefined) | -11% | 1 | . | i
O=C(N/N=C/c1ccc([N+](=O)[O-])cc1)c1cccs1 | 24% | 5 | -4 | -16%
COC1=C(Br)C(=O)c2ncccc2C1=O | . | -55* | ? | ?
COC(=O)c1scc(-c2ccccc2)c1S(=O)(=O)Nc1cccc(C)c1C | -1% | -3 | . | i
OCCCc1nc2n(n1)C(c1ccccc1)C=C(c1ccc(F)cc1)N2 (centres undefined) | ? | -66* | . | i
COc1ccc(C(=O)N(Cc2cccs2)Cc2cccs2)c(O)c1 | -6% | . | . | .
Cc1ccc(C)c(S(=O)(=O)N2CCN(C(=O)/C=C/c3ccco3)CC2)c1 | 4% | ? | -61* | -12%
Cc1cc(N)ccc1N1CCCC1 | ? | ? | -72* | i
CCCCNC(=O)c1cc(-c2ccccc2)sc1N | . | -2 | ? | .
COc1ccc(NC(=O)N2CCC(n3nnc4cc(C)ccc43)CC2)cc1 | -7% | 7 | -3 | -2%
O=C1N=c2ccccc2=C1c1sc(NS(=O)(=O)Cc2ccccc2)nc1O | -2% | -2 | -54* | -11%
Cc1cccc(-c2[nH]c(C(C)(C)C)nc2-c2ccc3nccnc3c2)n1 | . | -2 | . | .
O=C1C(=Cc2cn(-c3ccccc3)nc2-c2ccc(OCc3ccccc3F)cc2)SC(=S)N1CCS(=O)(=O)O | . | -2 | -79* | .
Cc1cc2c(s1)c1cnn(Cc3c(F)c(F)c(C)c(F)c3F)c(=O)c1n2C | 4% | . | . | .
C/C(=N\NC(=O)c1nc2ccccn2c1C)c1cc2ccccc2o1 | 3% | -4 | 2 | i
O=S(=O)(NCCc1csc(-c2ccc(F)cc2)n1)c1ccc(Cl)cc1 | 0% | -1 | . | -2%
Cc1ccnc(NS(=O)(=O)c2ccc(NC(=O)c3ccc(N4C(=O)CCC4=O)cc3)cc2)n1 | 0% | -8 | -64* | -9%
Cc1cccc(Cc2cnc(N3C(=N)SC(C)C3=O)s2)c1 (centres undefined) | -4% | -6 | -6 | -1%
CN1CCN(C(=S)NC(=O)c2ccc(Cl)cc2)CC1 | -4% | 5 | -91* | -5%
CS(=O)(=O)C1=NSC2=NC(=O)/C(=C\c3ccc(OC(=O)c4ccco4)c(Br)c3)C(=N)N21 | 60% | 7 | -73* | -4%
Cc1cc(=O)c2c(O)c3c(O)cc(=O)c4c3c3c(cc(O)c1c23)C(C)(C)C=4O | . | i | . | .
SMILES | Pin1 inh | PI4K2A block | PI5P4Ka inh | PGK inhibitor
O=C(O)c1ccccc1-c1c2cc(I)c(=O)c(I)c-2oc2c(I)c(O)c(I)cc12 | ? | ? | -99* | ?
Nc1cc2c(cc1[N+](=O)[O-])OCO2 | ? | -9 | -60* | -14%
CC(C)Oc1ccc(C(=O)Nc2nc3ccccc3[nH]2)cc1 | -2% | -56* | -6 | ?
COc1ccc(C)cc1Nc1n[n+](-c2ccccc2)c(-c2c(OC)ccc3ccccc23)s1 | 2% | 2 | -54* | 7%
O=C(O)Cn1c(O)c(C2=c3ccccc3=NC2=O)sc1=O | ? | -1 | -27 | -1%
O=C(CCCl)NCc1ccccc1 | . | 3 | . | .
Cn1c(NCc2ccccc2)cc(=O)n(C)c1=O | 0% | 1 | 1 | i
CC(C)c1ccc(S(=O)(=O)/N=C2/C=C(Sc3ncn[nH]3)C(=O)c3ccccc32)cc1 | . | -55* | -79* | -11%
Cc1ccc(S(=O)(=O)N2CCOCC2)cc1NC(=O)CSc1nc2ccccc2c(=O)n1Cc1ccccc1 | 10% | 0 | -3 | 2%
CNC(=O)c1ccc(NC(=O)C2CCN(S(=O)(=O)c3cccc(C(F)(F)F)c3)CC2)cc1 | 18% | -1 | -2 | i
O=C(NC(NNc1ccc([N+](=O)[O-])cc1)(C(F)(F)F)C(F)(F)F)c1ccc(Cl)cc1 | -2% | 4 | -67* | -3%
Cc1cc(C)c2c(=O)n(CC(=O)NCCCN3CCOCC3)sc2n1 | 2% | 0 | -101* | i
CCOC(=O)C1=C(CC)Nc2ccccc2N=C1NC(=O)c1ccc(S(=O)(=O)N2CCOCC2)cc1 | 8% | 1 | 4 | i
CC(C)c1nn2c(=O)cc(COC(=O)c3ccc(NC(=O)CCc4ccccc4)cc3)nc2s1 | -2% | 8 | . | -2%
C=C(C)CN(CC)c1nc(N)c2c(N)nc3c(c2c1C#N)CC(=O)N3C12CC3CC(CC(C3)C1)C2 | 14% | ? | -87* | -2%
COc1ccc2ccccc2c1/C=N\NC(=O)c1ccc(C)s1 | 7% | -10 | ? | -4%
N=C1CCC(=N)c2c1c(O)c1ccccc1c2O | ? | ? | -72* | -25%
O=C(NN1C(=O)/C(=C/c2ccc(O)c(O)c2)SC1=S)c1ccccc1 | 81% | -3 | -53* | ?
CC(C)(C=O)C1=CC(=O)c2ccccc2C1=O | -22% | -2 | -52* | -2%
COc1ccc(-c2n[nH]c(=S)o2)c(OC)c1 | 2% | -8 | -86* | 6%
O=C(NCCO)c1ccc2nc(-c3ccco3)c(-c3ccco3)nc2c1 | . | ? | -16 | -14%
O=C(ONc1ccc(N=NC(=O)c2ccccc2O)cc1)c1ccccc1 | ? | -1 | -58* | ?
O=S(=O)(c1cccc(-c2n[nH]c(=S)o2)c1)N1CCOCC1 | ? | -22 | -73* | i
C/C(=N\NC(=O)c1cc2ccccc2cc1O)c1ccccn1 | ? | 0 | -54* | -1%
Cc1cc(/C=N/n2c(COc3ccccc3)nc3ccccc3c2=O)c(O)c([N+](=O)[O-])c1 | 9% | -4 | -51* | -10%
SMILES | Pin1 inh | PI4K2A block | PI5P4Ka inh | PGK inhibitor
O=Cc1cc(N=Nc2cccc(C(=O)O)c2)ccc1O | -15% | -12 | -79* | -6%
Cc1ccc(S(=O)(=O)CCC(=O)OCC(=O)NCc2ccc(F)cc2)cc1 | . | 5 | -3 | -8%
CCOc1ccc2c(ccc(/C=C/c3cc(C)c4cccnc4c3O)[n+]2C)c1 | 21% | -58* | -85* | ?
CCOC(=O)N1CCN([N+]([O-])=NOc2cc(O/N=[N+](\[O-])N(CC)CC)c([N+](=O)[O-])cc2[N+](=O)[O-])CC1 | -8% | . | . | .
O=C1NC(=S)SC1=Cc1cc(Br)ccc1O | 13% | -4 | -77* | -1%
O=C(O)c1cccc(NC(=O)c2ccc(N3C(=O)c4ccc(C(=O)Nc5cccc(C(=O)O)c5)cc4C3=O)cc2)c1 | ? | -3 | -51* | -1%
C(#Cc1ccccc1)C[N+]1(CC#Cc2ccccc2)CCCC1 | 0% | 7 | -6 | -7%
CC1CCC2(CC1)NC(=O)N(CC(=O)Nc1sc3c(c1C(N)=O)CCC3)C2=O (centres undefined) | 5% | ? | -87* | -17%

Bioassay records from PubChem BioAssay.
